High-throughput results from PubChem BioAssay.
DT40 TDP1 no CPT – qHTS for Inhibitors of human tyrosyl-DNA phosphodiesterase 1 (TDP1): qHTS in cells in absence of CPT; DT40 Tdp1-/- hTDP1 cells, no CPT, ATP luminescence, 48 h; Potency, µM (titrated, usually from 46.2 µM), without a hit: at the highest dose activity change, negative = growth inhibition, hits mostly inhibitors; hit rate 15% among 420,000; further: potency means the concentration at half of the fitted maximal effect; nearly all actives have a fitted effect of over 55% in size
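Camptothecin absent (DMSO only). Human TDP1-complemented DT40 knockout cells, 400 cells/well, 37 °C for minimum 48 hr; ATP measured via CellTiter-Glo, 30 min dark incubation, luminescence.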
HT1080 IDH1KD tx – toxicity to HT-1080 IDH1 knockdown cells (counter line); HT-1080 IDH1 knockdown viability, ATP luminescence, 48 h; Potency, µM (top dose mostly 46.1 µM), for inactives: at the top dose activity, negative = toxicity, most hits filed as cytotoxic; hit rate 2% among 360,000;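 further: potency means the concentration at half of the fitted maximal effect; 0% = DMSO wells and -100% = cell-free medium wells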
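% activity derives from luminescence (CellTiter-Glo), normalised to DMSO and no-cell wells. HT-1080-IDH1KD cells, 750/well, had 48 h compound exposure at 37 °C.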
IL1B secr inh – inhibitors of inflammasome signaling (IL-1 beta secretion); THP-1 LPS/ATP IL-1B secretion, AlphaLISA, 16 h; stronger effect = lower value; hit rate 4.7% among 360,000; activity change, % at 57.5 µM; in the data active means activity change below about -50%; inconclusive means mostly about -30% to -49%
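Secreted IL-1B measured by AlphaLISA bead assay after 16 h compound exposure of THP-1 cells; compounds (final up to 57.5 uM) added 1 h before LPS (250 ng/mL) and ATP (1.25 mM) stimulation; lower signal means less secretion.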
HT1080NT lethal – kills 2HG-producing HT-1080-NT fibrosarcoma cells; Potency, µM (series often up to 46.1 µM), for inactives: top-dose activity, negative = less viability, hits mostly cytotoxic; hit rate 1.6% among 360,000; AID 686970; HT-1080-NT fibrosarcoma viability, CellTiter-Glo ATP luminescence, 48 h;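 further: NT is the 2HG producing partner of a matched IDH1 knockdown line; potency means the concentration at half of the fitted maximal effect; 0% = DMSO-treated cells and -100% = media-only wells without cells; nearly all actives have a fitted effect of over 55% in size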
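HT-1080-NT; 750 cells/well; 5% FBS RPMI; 48 h compound, 37 degrees C; CellTiter-Glo luminescence; curve fitting and curve-class assignment.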
TDP1 cell CPT – DT40-hTDP1 cell growth loss with CPT; chicken DT40 Tdp1-/-;hTDP1 cells + 20 nM CPT, ATP luminescence, 48 h; Potency, µM (top dose mostly 46.2 µM), for the others: at the highest dose activity change, negative = growth inhibition, hits mostly inhibitors; hit rate 12% among 420,000; AID 686979; further: potency means the concentration at half of the fitted maximal effect; nearly all actives have a fitted effect of over 55% in size
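Chicken DT40 Tdp1-/- cells complemented with human TDP1, 400 cells/well, exposed to compounds plus 20 nM camptothecin for at least 48 h at 37 C; viability read as ATP content by CellTiter-Glo luminescence.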
An asterisk follows results filed as active; u = inconclusive; x = no result shown; ! = a repeat was not active. A selection: hits, their analogues and other compounds. The true share with any hit is near 19%. Unless noted, the call rests on the fitted dose curve; in most records, active means well fitted curve in the direction sought with a large enough effect; inconclusive means small, poorly fitted or top-dose-only effect, or another doubt; inactive means no such curve, though single readings can be large; an effect the other way counts as inactive or inconclusive. Unless noted, on the % scale 0 is the no-effect control and ±100 the full control effect.

SMILES	DT40 TDP1 no CPT	HT1080 IDH1KD tx	IL1B secr inh	HT1080NT lethal	TDP1 cell CPT
COc1cc(Cl)c(C)cc1NC(=O)c1ccc2c(Cl)c3c(nc2c1)CCC3	1.4%	x	x	x	0.5%
O=C1c2[nH]nc(-c3ccccc3O)c2C(c2ccccc2F)N1Cc1ccco1 (configuration not stated)	u	-4.6%	75.2	-22.5%	u
COc1ccccc1N1CCN(c2nc3ccc(C)cc3nc2-n2nc(C)cc2C)CC1	20.6µM*	x	x	x	23.1µM*
CCOc1cc(N2CCOCC2)c(OCC)cc1NC(=O)CN1CCc2ccccc2C1	18.4µM*	-2.5%	2.3	-0.9%	23.1µM*
O=C(Nc1ccc2c(c1)OCO2)Nc1ccccc1F	5.8µM*	u	u	u	9.2µM*
O=C(N[C@@H]1c2ccccc2C2(CCN(Cc3c(O)ccc4ccccc34)CC2)[C@H]1O)c1ccccc1	-23.8%	x	x	x	-11.5%
COc1cc(/C=C/C(=O)OCC(=O)NCc2ccc(F)cc2)ccc1O	2.31µM*	u	66.7	u	2.59µM*
COc1ccccc1-n1cnnc1SCC(=O)Nc1cc(C(C)(C)C)nn1-c1ccccc1	13µM*	-1.2%	-3.3	17.9%	10.3µM*
CCCCNS(=O)(=O)CCNCCc1ccccc1	-17.0%	9.8%	36.3	5.5%	34.6%
CC(C)Oc1ccc(C(=O)N2CCN(C(=O)c3ccco3)CC2)cc1	-3.4%	4.7%	7.0	19.9%	-2.8%
CCN(CC)c1ccc(NC(=O)C2CCCN(S(=O)(=O)c3ccc4c(c3)oc(=O)n4C)C2)c(C)c1 (configuration not stated)	10.3µM*	x	x	x	20.6µM*
CC(NC(=O)c1ccccc1)c1ccc(F)cc1 (configuration not stated)	-2.6%	-1.9%	0.0	-3.2%	-13.1%
O=C(NNc1ccccc1[N+](=O)[O-])Nc1cccc(Cl)c1	14.6µM*	1.2%	-8.6	-9.1%	20.6µM*
Cc1ccc(C(=O)CCC(=O)N2CCN(C/C=C/c3ccccc3)CC2)cc1	20.6µM*	4.6%	4.1	6.2%	u
CN(CCc1ccccc1)C(=O)c1ccc(NC(=O)Cc2cccc(NC(=O)C3CCN(C(=O)C4CCCCC4)CC3)c2)cc1	20.6µM*	-14.2%	20.5	2.0%	u
CC(=O)N1CCCc2ccc(NS(=O)(=O)c3cccc(Cl)c3)cc21	-27.9%	x	x	x	-0.9%
CCOC1=C2CN(S(=O)(=O)c3ccc(C)cc3)[C@H](c3ccccc3)C[C@@H]2N(S(C)(=O)=O)[C@H](c2ccccc2)C1	-19.6%	9.8%	0.0	17.1%	-17.0%
CCOC(=O)c1c(-c2ccccc2)oc2ccc(NS(=O)(=O)c3cc(C)c(C)cc3C)cc12	10.3µM*	x	x	x	18.4µM*
CCCC(C(=O)NCc1cccc(Cl)c1)N1Cc2ccccc2C1=O (configuration not stated)	11.6µM*	x	x	x	u
N#C/C(=C\c1cn(CCOc2ccccc2F)c2ccccc12)C(=O)NCc1cccs1	u	u	-8.5	u	-45.1%
CCOC(=O)c1cc(-c2ccccc2)n(-c2cccc(C(=O)N(C)c3ccc(C)cc3)c2)c1C	8.2µM*	x	x	x	-80.0%
OC(c1cc(F)cc(Cl)c1)c1ncc(-c2ccccc2Cl)[nH]1 (configuration not stated)	u	u	4.1	-22.3%	u
CN(Cc1ccccc1Cl)C(=O)c1cc2ccccc2o1	u	-3.4%	-22.3	-3.1%	u
COc1ccc(/C=C/C(=O)OC2CCCCC2CN(C)C)cc1 (configuration not stated)	-4.7%	1.7%	u	-18.1%	-0.4%
COc1cccc(C(=O)/C=C/Nc2ccc(S(=O)(=O)Nc3ncccn3)cc2)c1	u	-27.3%	9.7	-14.5%	-13.7%
SMILES	DT40 TDP1 no CPT	HT1080 IDH1KD tx	IL1B secr inh	HT1080NT lethal	TDP1 cell CPT
Cc1ccccc1OCC(=O)OCc1cc(=O)n2ccsc2n1	u	x	x	x	-22.0%
CCC(NC(=O)c1[nH]c(C)c(C(C)=O)c1C)c1ccc(Br)cc1 (configuration not stated)	14.6µM*	u	u	u	u
Cn1cnc(Sc2ncnc3nc[nH]c23)c1[N+](=O)[O-]	1.9%	18.4µM*	-5.0	u	-3.2%
Cc1ccc2ccccc2c1C(O)c1ncc(-c2ccccc2)[nH]1 (configuration not stated)	u	-13.4%	6.5	-22.1%	u
CCOC(=O)C1CCN(C(=O)c2ccc3c(SCC(=O)O)c4c(nc3c2)CCCC4)CC1	-11.9%	1.5%	14.3	3.2%	1.1%
Cc1nc2c(OCc3ccc(Cl)cc3)cccn2c1N(C)C(=O)CCC1CCCC1	23.1µM*	18.2%	11.6	14.5%	14.6µM*
COC(=O)/C(=N/Nc1ccccc1C)Sc1nnc(C(O)c2ccccc2)n1-c1ccccc1 (configuration not stated)	0.7%	-3.2%	43.2	2.4%	-4.1%
CCOC(=O)C(NC(=O)c1ccccc1Cl)(Nc1ccc(C(F)(F)F)cc1)C(F)(F)F (configuration not stated)	u	-17.6%	-7.9	2.4%	u
CC(C)(C)C(=O)NC(NC(=S)Nc1sc2c(c1C#N)CCCC2)C(Cl)(Cl)Cl (configuration not stated)	u	-7.8%	4.8	-3.2%	25.9µM*
COc1cc2nc(N3CCCN(C)CC3)nc(NC3CCCCC3)c2cc1OC	8.91µM*	u	x	17.8µM*	7.94µM*
O=C(Nc1cccc(Cl)c1)OCCOC(=O)Nc1cccc(Cl)c1	20.6µM*	23.1µM*	u	u	u
O=C(OCCN1C(=O)c2cccc3c(N4CCOCC4)ccc(c23)C1=O)c1ccc(Cl)cc1	1.64µM*	2.31µM*	-4.3	u	2.06µM*
CCOC(=O)CNC(=O)CSc1nc(-c2ccc(C)cc2)ns1	-20.0%	-1.7%	-151.7*	-8.9%	-5.6%
CCc1ccc(C(=O)NNC(=O)C2CSC3(C)CCC(=O)N23)cc1 (configuration not stated)	-6.7%	9.2%	0.5	6.1%	1.0%
O=C(COC(=O)CSc1ccc([N+](=O)[O-])cc1)NCCc1ccccc1	7.6%	19.0%	-3.3	11.2%	-3.4%
CN(Cc1ccccc1)C(=O)c1ccc(NC(=O)C2CCCN(C(=O)OC(C)(C)C)C2)cc1 (configuration not stated)	18.4µM*	-15.9%	17.1	2.1%	u
Fc1ccccc1-c1nc(N2CCCCC2)c2ccccc2n1	u	-1.5%	-6.1	10.5%	u
CNC(=S)N1CCN(C(=O)C2CCCO2)CC1 (configuration not stated)	-2.2%	2.6%	-3.0	1.3%	5.7%
Cc1ccc(C)c(N2CCN(S(=O)(=O)c3cc(-c4cc(C)no4)ccc3C)CC2)c1	16.4µM*	x	x	x	u
O=S(=O)(NCC(c1ccco1)N1CCN(c2ccccc2F)CC1)c1ccc(F)cc1 (configuration not stated)	u	-14.2%	4.8	-12.5%	u
N#C/C(=C(/O)c1cccs1)c1nc2ccccc2[nH]1	-20.8%	1.1%	57.9	-2.0%	u
COc1cc(CCC(=O)OCC(=O)Nc2ccc(F)c(F)c2F)cc(OC)c1OC	-23.9%	17.6%	38.3	-2.1%	-14.1%
CCCCCCCN1C(Nc2ccccc2)=NC[C@@H]1CC(C)C	16.4µM*	1.5%	-77.8*	-2.7%	11.6µM*
